Experimental data taken from ChEMBL document CHEMBL3988442, “University of Dundee, Small-Polar-MMV Screening Library” (2021).
For some of these results: Potency and affinity values are given separately.

What was measured:
Parameters in all cases: scale not given: direction of the effect not stated beside the values
[1] = biological target: Protein translocase subunit SecA (Escherichia coli (strain K12)) (UniProt P10408); assay: Assay to Identify E. coli SecA ATPase Inhibitors; assay type: functional; settings: 30 µM
[2] = biological target: T1, Ubiquitin-activating enzyme e1, putative (Leishmania donovani (strain BPK282A1)) (UniProt E9BSI1); assay: Leishmania donovani Ubiquitin Activating Enzyme (LdE1); assay type: functional; settings: 30 µM
T1 sequence (whole entry): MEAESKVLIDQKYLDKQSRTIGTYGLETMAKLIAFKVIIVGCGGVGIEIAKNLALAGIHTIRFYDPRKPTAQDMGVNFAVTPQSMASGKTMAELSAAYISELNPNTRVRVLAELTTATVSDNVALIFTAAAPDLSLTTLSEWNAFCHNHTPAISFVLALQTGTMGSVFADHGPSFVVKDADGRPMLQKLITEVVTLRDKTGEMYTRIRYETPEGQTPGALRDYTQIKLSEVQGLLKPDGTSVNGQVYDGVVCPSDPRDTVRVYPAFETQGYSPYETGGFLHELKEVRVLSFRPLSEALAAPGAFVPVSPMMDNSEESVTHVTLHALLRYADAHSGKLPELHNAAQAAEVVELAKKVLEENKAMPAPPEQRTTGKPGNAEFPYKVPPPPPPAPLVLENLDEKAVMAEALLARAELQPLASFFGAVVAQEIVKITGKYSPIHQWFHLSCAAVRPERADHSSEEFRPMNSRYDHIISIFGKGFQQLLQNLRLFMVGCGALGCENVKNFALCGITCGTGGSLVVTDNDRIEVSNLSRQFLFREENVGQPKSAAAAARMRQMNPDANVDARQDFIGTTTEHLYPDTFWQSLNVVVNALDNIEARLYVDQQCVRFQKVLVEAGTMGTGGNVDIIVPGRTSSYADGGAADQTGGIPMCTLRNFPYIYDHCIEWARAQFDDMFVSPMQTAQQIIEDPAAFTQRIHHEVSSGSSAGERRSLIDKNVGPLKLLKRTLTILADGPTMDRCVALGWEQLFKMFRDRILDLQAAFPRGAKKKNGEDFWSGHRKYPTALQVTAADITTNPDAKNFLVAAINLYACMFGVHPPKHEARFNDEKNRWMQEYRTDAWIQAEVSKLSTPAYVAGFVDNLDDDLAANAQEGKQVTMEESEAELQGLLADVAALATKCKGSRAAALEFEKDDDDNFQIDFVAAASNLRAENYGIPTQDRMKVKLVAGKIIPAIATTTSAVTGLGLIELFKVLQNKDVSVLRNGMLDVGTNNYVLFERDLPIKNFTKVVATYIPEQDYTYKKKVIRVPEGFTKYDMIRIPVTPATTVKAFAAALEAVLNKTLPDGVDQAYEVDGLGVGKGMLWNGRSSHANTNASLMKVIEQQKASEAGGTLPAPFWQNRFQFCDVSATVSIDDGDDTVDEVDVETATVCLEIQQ

[3] = biological target: AMP-activated protein kinase, AMPK (Homo sapiens) (UniProt P54646+O43741+P54619+Q9UGJ0+Q9Y478+Q13131+Q9UGI9); assay: AMP-dependent Kinase enzyme assay. An in vitro enzyme assay that detects ADP turnover that is directly proportional to AMPK activity. This uses naive AMPK that is activated during the assay with MK-8722; assay type: functional; settings: 30 µM
[4] = biological target: Sialic acid-binding Ig-like lectin 9 (Homo sapiens) (UniProt Q9Y336); assay: Hs-Siglec9 ALPHAscreen SOP 20170721; settings: 10 µM
Trypanosoma cruzi = assay: Trypanosoma cruzi phosphomannomutase and mannose-1-phosphate guanylyltransferase assay; assay type: functional; settings: 10 µM
[5] = biological target: T2, Arginase-2, mitochondrial (Homo sapiens) (UniProt P78540); assay: in vitro enzyme assay to detect the production of urea directly proportional to the activity of Arginase II; assay type: functional; settings: 33.3 µM; note: in the data most compounds retested in dose-response had high values
T2 sequence (whole entry): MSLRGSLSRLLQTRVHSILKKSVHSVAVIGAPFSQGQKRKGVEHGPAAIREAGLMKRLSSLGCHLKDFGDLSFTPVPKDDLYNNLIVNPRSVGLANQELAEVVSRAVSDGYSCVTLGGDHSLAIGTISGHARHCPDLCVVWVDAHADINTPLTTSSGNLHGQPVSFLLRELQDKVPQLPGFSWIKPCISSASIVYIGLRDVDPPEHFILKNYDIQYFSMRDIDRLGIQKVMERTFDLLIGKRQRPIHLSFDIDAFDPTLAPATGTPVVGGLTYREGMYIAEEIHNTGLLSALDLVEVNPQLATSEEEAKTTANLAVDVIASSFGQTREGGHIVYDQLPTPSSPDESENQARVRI

[6] = biological target: T3, Proteasome subunit beta (Trypanosoma cruzi) (UniProt O96673); assay: Trypanosoma cruzi proteasome chymotrypsin-like activity (TcProtChymo) assay.; note: in the data most compounds retested in dose-response had high values; assay type: functional; settings: 9.37 µM
T3 sequence (whole entry): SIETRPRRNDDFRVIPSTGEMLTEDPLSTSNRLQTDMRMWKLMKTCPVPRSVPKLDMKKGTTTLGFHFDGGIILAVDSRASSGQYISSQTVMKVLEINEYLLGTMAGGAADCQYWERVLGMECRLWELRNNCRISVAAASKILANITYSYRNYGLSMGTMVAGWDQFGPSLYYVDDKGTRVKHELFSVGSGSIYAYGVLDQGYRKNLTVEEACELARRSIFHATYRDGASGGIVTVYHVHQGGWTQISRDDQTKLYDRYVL

Homo sapiens = species on record: Homo sapiens; assay: To identify inhibition of the IFN signalling (Jak-Stat) pathway via expression of an eGFP reporter gene under the control of an IFN-stimulated response element (ISRE) containing MxA promoter.; assay type: functional; settings: 30 µM
[7] = biological target: T4, Tyrosyl-tRNA synthetase, putative (Trypanosoma cruzi (strain CL Brener)) (UniProt Q4DSP6); assay: Trypanosoma cruzi tyrosyl tRNA synthetase (TcYRS) _High Tyrosine SOP; assay type: functional; settings: 30 µM; note: in the data most compounds retested in dose-response had high values
T4 sequence (whole entry): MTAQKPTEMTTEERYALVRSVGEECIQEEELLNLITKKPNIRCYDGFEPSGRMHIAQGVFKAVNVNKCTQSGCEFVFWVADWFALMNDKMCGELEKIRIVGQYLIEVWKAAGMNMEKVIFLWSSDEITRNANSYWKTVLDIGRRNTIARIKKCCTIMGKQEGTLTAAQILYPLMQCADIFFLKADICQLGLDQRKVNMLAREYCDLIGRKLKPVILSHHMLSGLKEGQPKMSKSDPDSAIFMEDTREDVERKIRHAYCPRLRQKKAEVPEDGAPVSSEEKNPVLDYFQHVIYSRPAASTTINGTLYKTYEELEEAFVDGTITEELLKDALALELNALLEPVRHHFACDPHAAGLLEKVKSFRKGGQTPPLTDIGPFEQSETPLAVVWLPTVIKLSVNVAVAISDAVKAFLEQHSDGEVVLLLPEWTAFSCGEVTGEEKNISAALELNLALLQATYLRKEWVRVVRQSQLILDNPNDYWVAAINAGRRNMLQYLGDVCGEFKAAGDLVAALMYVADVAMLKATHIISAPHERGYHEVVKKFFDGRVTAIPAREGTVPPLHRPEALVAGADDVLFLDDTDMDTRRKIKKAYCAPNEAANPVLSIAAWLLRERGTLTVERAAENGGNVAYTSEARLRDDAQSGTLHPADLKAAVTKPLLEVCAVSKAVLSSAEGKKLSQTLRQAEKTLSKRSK

[8] = biological target: T4, Tyrosyl-tRNA synthetase, putative (Trypanosoma cruzi (strain CL Brener)); assay: Trypanosoma cruzi tyrosyl tRNA synthetase (TcYRS) SOP; assay type: functional; settings: 30 µM
[9] = biological target: Chromo domain-containing protein 1 (Saccharomyces cerevisiae (strain ATCC 204508 / S288c) (Baker's yeast)) (UniProt P32657); assay: ScCHD-1 Enzyme Inhibition Assay; assay type: functional; settings: 30 µM; note: in the data most compounds retested in dose-response had high values
Chain of Chromo domain-containing protein 1 (Saccharomyces cerevisiae (strain ATCC 204508 / S288c) (Baker's yeast)) (P32657 whole entry, the tested form may be a part): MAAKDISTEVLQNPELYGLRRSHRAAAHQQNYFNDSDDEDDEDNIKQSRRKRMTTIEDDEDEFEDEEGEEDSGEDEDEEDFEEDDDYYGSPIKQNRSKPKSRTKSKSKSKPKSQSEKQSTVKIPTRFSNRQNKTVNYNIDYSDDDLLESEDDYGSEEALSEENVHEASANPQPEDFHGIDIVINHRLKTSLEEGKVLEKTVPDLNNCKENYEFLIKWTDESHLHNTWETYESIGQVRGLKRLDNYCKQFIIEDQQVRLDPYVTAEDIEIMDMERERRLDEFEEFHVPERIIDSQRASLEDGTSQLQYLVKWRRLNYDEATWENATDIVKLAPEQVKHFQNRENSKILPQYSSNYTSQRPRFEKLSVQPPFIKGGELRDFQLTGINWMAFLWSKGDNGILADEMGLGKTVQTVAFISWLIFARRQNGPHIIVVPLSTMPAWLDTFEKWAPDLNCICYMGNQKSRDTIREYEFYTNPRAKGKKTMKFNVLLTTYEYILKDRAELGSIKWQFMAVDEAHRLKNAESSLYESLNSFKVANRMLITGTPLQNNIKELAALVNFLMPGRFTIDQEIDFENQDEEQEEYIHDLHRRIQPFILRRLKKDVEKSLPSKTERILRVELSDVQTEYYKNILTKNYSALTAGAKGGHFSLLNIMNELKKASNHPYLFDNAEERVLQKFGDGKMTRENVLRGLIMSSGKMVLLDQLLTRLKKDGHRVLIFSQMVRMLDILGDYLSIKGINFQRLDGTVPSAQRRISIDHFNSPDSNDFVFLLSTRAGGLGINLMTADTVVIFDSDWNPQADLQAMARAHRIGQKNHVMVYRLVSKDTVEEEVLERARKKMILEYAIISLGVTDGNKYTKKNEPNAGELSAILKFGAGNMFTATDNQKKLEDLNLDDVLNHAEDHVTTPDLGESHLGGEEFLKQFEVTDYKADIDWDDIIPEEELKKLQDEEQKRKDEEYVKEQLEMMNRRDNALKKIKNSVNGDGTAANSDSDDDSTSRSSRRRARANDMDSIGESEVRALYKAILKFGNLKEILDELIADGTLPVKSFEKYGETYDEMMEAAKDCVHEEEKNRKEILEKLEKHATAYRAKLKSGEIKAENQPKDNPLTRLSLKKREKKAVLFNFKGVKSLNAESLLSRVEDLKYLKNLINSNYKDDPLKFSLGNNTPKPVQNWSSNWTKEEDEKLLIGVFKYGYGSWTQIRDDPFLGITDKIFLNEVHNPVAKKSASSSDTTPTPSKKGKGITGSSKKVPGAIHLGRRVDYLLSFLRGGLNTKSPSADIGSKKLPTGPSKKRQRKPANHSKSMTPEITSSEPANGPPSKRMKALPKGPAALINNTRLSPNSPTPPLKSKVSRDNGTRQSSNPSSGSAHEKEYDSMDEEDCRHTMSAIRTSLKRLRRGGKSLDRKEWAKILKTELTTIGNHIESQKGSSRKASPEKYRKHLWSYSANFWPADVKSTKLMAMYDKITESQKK

Chain of Sialic acid-binding Ig-like lectin 9 (Homo sapiens) (Q9Y336 whole entry): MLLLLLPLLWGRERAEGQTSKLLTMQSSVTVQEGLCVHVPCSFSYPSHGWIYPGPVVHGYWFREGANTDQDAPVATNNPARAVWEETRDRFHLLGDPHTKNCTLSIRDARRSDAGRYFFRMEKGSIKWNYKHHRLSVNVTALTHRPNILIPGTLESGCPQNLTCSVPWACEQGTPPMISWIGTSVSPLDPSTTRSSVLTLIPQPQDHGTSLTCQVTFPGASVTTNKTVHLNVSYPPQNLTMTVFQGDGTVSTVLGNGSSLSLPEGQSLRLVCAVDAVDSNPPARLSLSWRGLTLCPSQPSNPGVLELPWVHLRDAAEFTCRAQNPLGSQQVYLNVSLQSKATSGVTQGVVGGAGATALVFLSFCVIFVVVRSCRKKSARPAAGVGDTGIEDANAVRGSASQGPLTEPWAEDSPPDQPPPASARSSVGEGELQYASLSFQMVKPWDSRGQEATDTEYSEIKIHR
Chain of Protein translocase subunit SecA (Escherichia coli (strain K12)) (P10408 whole entry): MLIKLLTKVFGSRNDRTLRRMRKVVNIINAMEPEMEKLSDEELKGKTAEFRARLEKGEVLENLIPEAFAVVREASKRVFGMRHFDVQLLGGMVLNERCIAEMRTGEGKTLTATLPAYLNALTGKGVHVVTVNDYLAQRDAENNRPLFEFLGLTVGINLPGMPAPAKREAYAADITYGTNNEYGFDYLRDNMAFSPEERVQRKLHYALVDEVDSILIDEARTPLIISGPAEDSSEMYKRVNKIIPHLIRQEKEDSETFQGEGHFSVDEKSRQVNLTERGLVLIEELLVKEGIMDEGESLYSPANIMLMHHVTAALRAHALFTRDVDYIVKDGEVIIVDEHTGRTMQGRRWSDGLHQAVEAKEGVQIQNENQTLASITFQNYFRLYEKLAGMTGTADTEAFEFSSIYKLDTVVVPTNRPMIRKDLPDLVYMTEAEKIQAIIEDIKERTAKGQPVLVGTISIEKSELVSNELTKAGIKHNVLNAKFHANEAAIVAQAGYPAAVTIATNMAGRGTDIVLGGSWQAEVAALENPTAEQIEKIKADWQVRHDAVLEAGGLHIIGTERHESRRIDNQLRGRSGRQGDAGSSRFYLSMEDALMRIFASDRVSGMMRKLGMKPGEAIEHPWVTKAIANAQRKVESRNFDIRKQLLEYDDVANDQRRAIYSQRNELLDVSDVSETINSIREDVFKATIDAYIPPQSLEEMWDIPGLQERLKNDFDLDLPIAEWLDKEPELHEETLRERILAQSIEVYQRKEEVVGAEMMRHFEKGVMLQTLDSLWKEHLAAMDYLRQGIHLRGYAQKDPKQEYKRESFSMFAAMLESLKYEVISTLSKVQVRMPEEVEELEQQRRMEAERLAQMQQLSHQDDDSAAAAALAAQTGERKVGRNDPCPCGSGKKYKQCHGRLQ

Structure (SMILES)	Percent Effect [1] [%]	Percent Effect [2] [%]	Percent Effect [3] [%]	Percent Effect [4] [%]	Percent Effect (Trypanosoma cruzi) [%]	Percent Effect [5] [%]	Percent Effect [6] [%]	Percent Effect (Homo sapiens) [%]	Percent Effect [7] [%]	Percent Effect [8] [%]	Percent Effect [9] [%]
CNS(=O)(=O)c1cccc(C(C)NCc2cccc(OC)c2)c1 (stereo unspecified)	-3.08	-5.41	4.16	-2.94	-4.3	-0.417	4.31	11.2	0	-8.54	-3.26
Cc1nc(C)c(C(=O)NCCNC(=O)Cc2cccc(F)c2)s1	-3.25	16.2	-2.81	1.34	0.464	0.924	17.8	17.9	9.9	18.3	-4.49
CCCNC(=O)CN1CCC(C(=O)Nc2cnn(CC)c2)CC1	-4.73	18.4	-9.54	-8.7	-5.13	3.24	3.98	7.34	6.4	18.5	-3.68
O=C(CCc1cccs1)N1CCC(N2CCNC2=O)CC1	-2.57	23.4	-4.07	-12.7	3.23	-1.05	18.5	-5.88	7.62	25.9	-19.5
CCC(=O)N1CCc2[nH]cnc2C12CCN(C(=O)CCS(C)(=O)=O)CC2	1.36	6.94	-9.27	3.42	4.37	23.4	19.1	22.1	5.26	7.69	-2.55
Cc1cc(C)cc(C2(C(=O)N3CCCC(n4cncn4)C3)CC2)c1 (stereo unspecified)	-0.118	16.2	3.34	-6.31	-3.44	2.4	7.36	12.7	6.93	18.3	-6.26
CNS(=O)(=O)c1cccc(C(C)NCc2nccn2C(C)C)c1 (stereo unspecified)	-0.324	13.5	-9.13	-6.24	-0.781	16.2	16.3	10.9	10.9	15.8	2.31
O=C(NC1CCCC1)NC1CCC(C(=O)N2CCSCC2)CC1 (stereo unspecified)	-4.05	2.6	5.55	0.598	-5.61	-2.76	3.33	23.7	2.15	-1.24	-0.623
CN(C)C(=O)C1CN(Cc2cscn2)CCN(S(C)(=O)=O)C1 (stereo unspecified)	-11.5	17.6	-0.331	3.06	1.98	-1.16	6.55	2.48	7.53	19.5	-22.4
Cc1cnn(Cc2cc(F)ccc2F)c1NC(=O)NC1CC1	-4.44	16	-4.15	41.4	5.94	29.7	15.5	10.9	-16.9	21	-4.35
Cc1noc(C(C)C)c1C(=O)N1CCOCC1CC(=O)c1ccco1 (stereo unspecified)	-0.641	0	17.2	-3.82	0.487	1.18	7.38	-20.2	-2.13	-7.79	-0.46
